This passage reports binding signal results from publication PMC7862700, “An all-to-all approach to the identification of sequence-specific readers for epigenetic DNA modifications on cytosine”.

Common to all, as to test: DAPPL (digital affinity profiling via proximity ligation, sequencing); 10 mM Tris-HCl pH 7.5, 50 mM NaCl, 1 mM DTT, 4% glycerol, room temperature, 30 min; GST-TFs on glutathione beads, 16-mer random dsDNA library, 0.1% formaldehyde crosslink after washing; high values mean tight binding
For one assay, the target named is T1, FEV (Homo sapiens, UniProt Q99581 1-238).
T1 sequence: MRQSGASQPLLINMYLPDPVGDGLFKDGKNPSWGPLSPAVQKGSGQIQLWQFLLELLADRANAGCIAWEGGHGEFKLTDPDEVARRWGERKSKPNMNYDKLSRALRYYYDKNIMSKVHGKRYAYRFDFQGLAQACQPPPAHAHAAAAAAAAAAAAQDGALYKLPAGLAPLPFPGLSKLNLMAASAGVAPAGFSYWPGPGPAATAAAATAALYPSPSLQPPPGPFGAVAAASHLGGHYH
Conditions: protein: recombinant; tags: N-terminal GST; dsDNA, one strand shown. In outline: (§1)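 Human transcription factors were made in yeast as GST fusions, captured on glutathione beads and barcoded with DNA. With a tag-only sample included, the pool was incubated with 200 nmole of a random double-stranded 16-mer DNA library in Tris/NaCl/DTT/glycerol buffer at room temperature for 30 min, then crosslinked with 0.1% formaldehyde after washing, ligated by proximity, amplified and sequenced. For binding signal, each hexamer's read frequency for a factor is divided by its frequency for the tag-only sample.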

For another assay, the target named is ETV5 (Homo sapiens, UniProt P41161 1-510). Conditions: protein: recombinant; tags: N-terminal GST; dsDNA, one strand shown. In outline:
as §1

The next assay deals with HSF1 (Homo sapiens, UniProt Q00613 1-529). The settings on record: protein: recombinant; tags: N-terminal GST; chain copies: 3; dsDNA, one strand shown. In outline: as §1
Sequence of HSF1 (Q00613 whole entry): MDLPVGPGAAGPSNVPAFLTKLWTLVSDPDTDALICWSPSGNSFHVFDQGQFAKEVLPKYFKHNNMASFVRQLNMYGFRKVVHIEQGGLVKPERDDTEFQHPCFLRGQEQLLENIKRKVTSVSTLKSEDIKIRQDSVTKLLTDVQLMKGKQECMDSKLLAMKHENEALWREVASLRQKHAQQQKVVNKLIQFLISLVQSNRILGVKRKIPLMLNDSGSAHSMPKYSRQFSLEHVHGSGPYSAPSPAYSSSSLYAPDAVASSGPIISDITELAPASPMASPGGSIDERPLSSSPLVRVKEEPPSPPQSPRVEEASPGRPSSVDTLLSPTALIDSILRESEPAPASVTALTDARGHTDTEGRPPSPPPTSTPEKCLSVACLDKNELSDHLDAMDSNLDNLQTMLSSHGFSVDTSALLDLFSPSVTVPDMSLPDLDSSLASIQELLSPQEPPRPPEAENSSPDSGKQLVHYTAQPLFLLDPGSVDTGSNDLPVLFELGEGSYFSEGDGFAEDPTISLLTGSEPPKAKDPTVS
For the next assay, the target named is T2, SPIC (Homo sapiens, UniProt Q8N5J4 1-248).
T2 sequence: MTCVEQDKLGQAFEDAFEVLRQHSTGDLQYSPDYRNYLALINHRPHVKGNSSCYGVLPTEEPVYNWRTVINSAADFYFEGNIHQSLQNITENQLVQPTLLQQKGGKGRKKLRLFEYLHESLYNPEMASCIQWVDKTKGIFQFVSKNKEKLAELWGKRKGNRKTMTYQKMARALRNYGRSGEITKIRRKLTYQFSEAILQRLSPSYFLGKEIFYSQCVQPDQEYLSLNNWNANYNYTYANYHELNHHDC
The settings on record: protein: recombinant; tags: N-terminal GST; dsDNA, one strand shown. In outline: as §1

The next assay concerns the target ELF4 (Homo sapiens, UniProt Q99607 1-663). The settings on record: protein: recombinant; tags: N-terminal GST; dsDNA, one strand shown. In outline: as §1
In another assay the target is T3, ELK4 (Homo sapiens, UniProt P28324-2 1-405).
T3 sequence: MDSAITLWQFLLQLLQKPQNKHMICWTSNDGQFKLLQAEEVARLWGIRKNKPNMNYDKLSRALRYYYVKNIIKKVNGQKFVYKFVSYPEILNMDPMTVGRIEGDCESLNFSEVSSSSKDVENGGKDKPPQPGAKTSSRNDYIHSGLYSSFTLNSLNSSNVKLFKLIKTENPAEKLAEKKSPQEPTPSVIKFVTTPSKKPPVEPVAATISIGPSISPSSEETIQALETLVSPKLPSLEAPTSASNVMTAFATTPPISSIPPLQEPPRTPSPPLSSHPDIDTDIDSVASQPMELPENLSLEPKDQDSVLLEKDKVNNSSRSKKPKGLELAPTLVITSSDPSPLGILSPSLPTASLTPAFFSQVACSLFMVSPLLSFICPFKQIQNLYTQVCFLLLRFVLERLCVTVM
Conditions: protein: recombinant; tags: N-terminal GST; dsDNA, one strand shown. In outline: as §1

The target in another assay is T4, ETV2 (Homo sapiens, UniProt O00321 1-342).
T4 sequence: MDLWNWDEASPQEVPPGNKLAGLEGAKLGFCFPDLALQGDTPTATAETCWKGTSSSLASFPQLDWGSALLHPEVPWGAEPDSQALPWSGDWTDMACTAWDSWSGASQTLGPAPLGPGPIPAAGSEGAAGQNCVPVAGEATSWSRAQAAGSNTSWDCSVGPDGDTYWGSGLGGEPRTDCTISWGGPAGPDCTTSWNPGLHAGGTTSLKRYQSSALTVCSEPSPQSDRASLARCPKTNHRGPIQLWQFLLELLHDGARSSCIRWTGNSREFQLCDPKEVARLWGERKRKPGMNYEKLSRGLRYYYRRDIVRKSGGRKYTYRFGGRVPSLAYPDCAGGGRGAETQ
Conditions: protein: recombinant; tags: N-terminal GST; dsDNA, one strand shown. In outline:
as §1

In the next assay the target is T5, ELF3 (Homo sapiens, UniProt P78545 1-371).
T5 sequence: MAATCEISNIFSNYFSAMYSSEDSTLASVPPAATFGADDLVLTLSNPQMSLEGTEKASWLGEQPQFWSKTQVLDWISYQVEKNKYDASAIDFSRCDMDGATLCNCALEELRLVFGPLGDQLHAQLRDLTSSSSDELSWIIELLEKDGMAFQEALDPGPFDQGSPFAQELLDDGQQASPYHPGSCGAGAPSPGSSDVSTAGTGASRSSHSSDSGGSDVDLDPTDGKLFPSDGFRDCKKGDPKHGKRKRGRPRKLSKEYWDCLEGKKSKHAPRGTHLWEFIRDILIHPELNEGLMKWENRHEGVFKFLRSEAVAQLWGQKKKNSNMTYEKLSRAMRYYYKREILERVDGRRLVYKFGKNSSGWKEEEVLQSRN
Conditions: protein: recombinant; tags: N-terminal GST; dsDNA, one strand shown. In outline:
as §1

The next assay addresses CRX (Homo sapiens, UniProt O43186 1-299). Conditions: protein: recombinant; tags: N-terminal GST; dsDNA, one strand shown. In outline:
as §1

The target of a further assay is ETV1 (Homo sapiens, UniProt P50549 1-477). The settings on record: protein: recombinant; tags: N-terminal GST; dsDNA, one strand shown. In outline: as §1
Sequence of ETV1 (P50549 whole entry): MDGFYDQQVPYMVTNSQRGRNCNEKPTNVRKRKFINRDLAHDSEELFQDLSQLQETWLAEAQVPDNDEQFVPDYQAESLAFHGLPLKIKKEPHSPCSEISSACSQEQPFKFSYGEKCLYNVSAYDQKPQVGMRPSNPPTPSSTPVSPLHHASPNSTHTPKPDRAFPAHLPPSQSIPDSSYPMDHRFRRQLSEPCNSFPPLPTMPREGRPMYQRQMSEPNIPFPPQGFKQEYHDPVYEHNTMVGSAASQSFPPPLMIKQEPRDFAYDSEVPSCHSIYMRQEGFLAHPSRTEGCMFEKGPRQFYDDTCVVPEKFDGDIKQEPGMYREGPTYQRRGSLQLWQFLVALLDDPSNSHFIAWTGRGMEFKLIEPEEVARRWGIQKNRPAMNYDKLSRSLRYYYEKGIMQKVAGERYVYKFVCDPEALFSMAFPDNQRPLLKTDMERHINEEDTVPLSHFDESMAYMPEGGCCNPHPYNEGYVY
The target of another assay is T6, ERF (Homo sapiens, UniProt P50548 1-548).
T6 sequence: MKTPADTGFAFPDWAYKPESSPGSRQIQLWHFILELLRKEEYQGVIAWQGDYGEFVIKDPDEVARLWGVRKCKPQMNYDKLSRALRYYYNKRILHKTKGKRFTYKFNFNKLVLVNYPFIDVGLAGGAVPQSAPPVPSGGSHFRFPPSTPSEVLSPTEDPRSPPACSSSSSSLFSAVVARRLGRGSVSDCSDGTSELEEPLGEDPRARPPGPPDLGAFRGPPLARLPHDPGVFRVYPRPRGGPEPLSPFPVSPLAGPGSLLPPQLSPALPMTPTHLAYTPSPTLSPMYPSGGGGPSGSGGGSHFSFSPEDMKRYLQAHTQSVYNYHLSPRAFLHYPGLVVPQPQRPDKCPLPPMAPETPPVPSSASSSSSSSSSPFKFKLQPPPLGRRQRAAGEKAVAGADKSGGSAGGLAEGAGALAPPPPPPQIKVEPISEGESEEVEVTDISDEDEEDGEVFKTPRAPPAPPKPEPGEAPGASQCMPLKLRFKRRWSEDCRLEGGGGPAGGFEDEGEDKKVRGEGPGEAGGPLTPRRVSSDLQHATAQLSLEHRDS
The settings on record: protein: recombinant; tags: N-terminal GST; dsDNA, one strand shown. In outline: as §1

The next assay deals with T7, ETV3L (Homo sapiens, UniProt Q6ZN32 1-361).
T7 sequence: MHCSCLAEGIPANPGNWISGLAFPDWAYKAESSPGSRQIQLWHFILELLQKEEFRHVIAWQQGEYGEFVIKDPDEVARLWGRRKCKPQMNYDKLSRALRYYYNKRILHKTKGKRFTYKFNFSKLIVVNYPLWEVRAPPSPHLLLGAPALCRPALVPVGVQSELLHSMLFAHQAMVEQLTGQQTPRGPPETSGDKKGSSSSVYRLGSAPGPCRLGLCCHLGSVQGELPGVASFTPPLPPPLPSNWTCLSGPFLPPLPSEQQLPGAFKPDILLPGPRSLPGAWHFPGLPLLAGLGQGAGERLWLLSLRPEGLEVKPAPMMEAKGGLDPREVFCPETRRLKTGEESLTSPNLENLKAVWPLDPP
The settings on record: protein: recombinant; tags: N-terminal GST; dsDNA, one strand shown. In outline: as §1

For the next assay, the target named is T8, ETS2 (Homo sapiens, UniProt P15036 1-469).
T8 sequence: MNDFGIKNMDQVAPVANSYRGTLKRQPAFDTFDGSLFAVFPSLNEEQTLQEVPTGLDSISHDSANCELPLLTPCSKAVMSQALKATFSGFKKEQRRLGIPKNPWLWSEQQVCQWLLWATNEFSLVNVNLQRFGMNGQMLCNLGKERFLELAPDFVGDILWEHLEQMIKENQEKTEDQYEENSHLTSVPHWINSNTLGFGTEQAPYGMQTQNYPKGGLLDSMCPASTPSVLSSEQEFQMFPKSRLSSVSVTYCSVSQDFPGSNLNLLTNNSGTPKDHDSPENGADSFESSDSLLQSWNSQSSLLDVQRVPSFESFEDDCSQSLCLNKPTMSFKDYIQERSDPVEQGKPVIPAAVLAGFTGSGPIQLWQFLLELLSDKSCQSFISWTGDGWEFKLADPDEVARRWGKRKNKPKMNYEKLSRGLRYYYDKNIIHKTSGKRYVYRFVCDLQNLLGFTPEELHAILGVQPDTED
The settings on record: protein: recombinant; tags: N-terminal GST; dsDNA, one strand shown. In outline: as §1

Another assay deals with T9, SPDEF (Homo sapiens, UniProt O95238 1-335).
T9 sequence: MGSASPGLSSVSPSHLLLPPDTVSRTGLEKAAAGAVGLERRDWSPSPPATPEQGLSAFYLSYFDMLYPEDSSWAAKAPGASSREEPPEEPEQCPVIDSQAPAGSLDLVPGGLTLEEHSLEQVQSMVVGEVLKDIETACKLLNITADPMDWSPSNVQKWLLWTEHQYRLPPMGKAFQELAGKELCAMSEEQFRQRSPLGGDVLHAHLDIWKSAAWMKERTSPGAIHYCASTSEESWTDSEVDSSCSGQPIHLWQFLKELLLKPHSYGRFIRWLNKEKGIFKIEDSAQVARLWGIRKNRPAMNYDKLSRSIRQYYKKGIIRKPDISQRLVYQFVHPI
The settings on record: protein: recombinant; tags: N-terminal GST; dsDNA, one strand shown. In outline: as §1

The next assay addresses T10, ETV7 (Homo sapiens, UniProt Q9Y603 1-341).
T10 sequence: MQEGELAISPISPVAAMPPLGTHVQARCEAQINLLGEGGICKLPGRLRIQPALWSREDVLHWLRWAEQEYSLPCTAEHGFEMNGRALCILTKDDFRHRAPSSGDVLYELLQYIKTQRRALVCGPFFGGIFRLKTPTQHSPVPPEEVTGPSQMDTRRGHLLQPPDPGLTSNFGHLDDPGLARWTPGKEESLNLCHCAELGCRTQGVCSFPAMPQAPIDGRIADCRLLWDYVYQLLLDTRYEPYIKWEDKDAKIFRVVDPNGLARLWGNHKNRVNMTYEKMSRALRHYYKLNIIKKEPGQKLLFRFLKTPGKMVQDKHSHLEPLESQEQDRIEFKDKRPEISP
The settings on record: protein: recombinant; tags: N-terminal GST; dsDNA, one strand shown. In outline:
as §1

For another assay, the target named is T11, ELF5 (Homo sapiens, UniProt Q9UKW6-2 1-255).
T11 sequence: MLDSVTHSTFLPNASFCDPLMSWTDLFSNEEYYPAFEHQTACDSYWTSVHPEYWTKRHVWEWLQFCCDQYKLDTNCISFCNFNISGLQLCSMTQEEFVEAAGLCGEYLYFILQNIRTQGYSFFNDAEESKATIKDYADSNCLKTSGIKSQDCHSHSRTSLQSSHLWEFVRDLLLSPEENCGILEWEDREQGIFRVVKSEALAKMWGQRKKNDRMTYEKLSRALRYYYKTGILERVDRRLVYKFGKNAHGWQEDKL
Conditions: protein: recombinant; tags: N-terminal GST; dsDNA, one strand shown. In outline: as §1

The target in a further assay is T12, ETV3 (Homo sapiens, UniProt P41162-2 1-143).
T12 sequence: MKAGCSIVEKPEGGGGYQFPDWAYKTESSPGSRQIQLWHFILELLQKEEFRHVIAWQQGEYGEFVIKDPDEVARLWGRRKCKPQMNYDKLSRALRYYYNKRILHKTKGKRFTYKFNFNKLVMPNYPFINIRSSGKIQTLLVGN
The settings on record: protein: recombinant; tags: N-terminal GST; dsDNA, one strand shown. In outline: as §1

Another assay addresses ETV6 (Homo sapiens, UniProt P41212 1-452). The settings on record: protein: recombinant; tags: N-terminal GST; dsDNA, one strand shown. In outline: as §1

Sequence of ELF4 (Q99607 whole entry): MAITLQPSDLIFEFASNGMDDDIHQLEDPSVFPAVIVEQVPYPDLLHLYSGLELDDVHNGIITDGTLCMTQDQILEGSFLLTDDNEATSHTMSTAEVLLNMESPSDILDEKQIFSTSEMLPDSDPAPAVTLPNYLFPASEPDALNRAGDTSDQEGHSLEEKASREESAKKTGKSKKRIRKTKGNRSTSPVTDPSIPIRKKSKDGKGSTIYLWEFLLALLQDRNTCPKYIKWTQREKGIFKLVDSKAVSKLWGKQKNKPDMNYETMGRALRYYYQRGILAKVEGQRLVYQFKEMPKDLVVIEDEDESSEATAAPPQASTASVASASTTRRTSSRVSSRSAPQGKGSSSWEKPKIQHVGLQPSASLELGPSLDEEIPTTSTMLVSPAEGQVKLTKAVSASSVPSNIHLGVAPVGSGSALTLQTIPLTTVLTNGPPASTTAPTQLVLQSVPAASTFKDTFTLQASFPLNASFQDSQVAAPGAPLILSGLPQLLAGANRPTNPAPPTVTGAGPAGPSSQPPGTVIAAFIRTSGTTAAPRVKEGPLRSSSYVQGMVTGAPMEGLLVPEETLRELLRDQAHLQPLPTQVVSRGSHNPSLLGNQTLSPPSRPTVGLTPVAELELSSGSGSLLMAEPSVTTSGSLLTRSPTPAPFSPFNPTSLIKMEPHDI
Sequence of ETV6 (P41212 whole entry): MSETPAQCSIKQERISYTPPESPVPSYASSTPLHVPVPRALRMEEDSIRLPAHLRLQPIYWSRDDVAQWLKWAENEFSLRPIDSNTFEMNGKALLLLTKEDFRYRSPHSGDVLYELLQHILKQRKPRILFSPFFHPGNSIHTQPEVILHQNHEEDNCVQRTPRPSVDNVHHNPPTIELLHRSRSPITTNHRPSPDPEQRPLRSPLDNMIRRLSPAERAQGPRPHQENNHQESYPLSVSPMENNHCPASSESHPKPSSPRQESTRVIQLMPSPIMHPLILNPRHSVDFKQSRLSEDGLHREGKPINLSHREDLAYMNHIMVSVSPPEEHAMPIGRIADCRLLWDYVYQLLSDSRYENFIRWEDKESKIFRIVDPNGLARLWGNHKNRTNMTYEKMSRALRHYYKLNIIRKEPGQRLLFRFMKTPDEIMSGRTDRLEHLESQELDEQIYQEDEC
Sequence of CRX (O43186 whole entry): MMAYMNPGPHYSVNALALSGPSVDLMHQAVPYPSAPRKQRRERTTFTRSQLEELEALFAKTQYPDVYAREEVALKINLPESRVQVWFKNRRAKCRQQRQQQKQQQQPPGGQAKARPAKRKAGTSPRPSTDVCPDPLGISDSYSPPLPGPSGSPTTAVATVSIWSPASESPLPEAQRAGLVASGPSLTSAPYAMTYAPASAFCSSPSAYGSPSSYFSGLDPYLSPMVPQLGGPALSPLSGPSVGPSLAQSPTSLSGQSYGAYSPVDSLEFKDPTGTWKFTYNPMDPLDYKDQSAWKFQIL
Sequence of ETV5 (P41161 whole entry): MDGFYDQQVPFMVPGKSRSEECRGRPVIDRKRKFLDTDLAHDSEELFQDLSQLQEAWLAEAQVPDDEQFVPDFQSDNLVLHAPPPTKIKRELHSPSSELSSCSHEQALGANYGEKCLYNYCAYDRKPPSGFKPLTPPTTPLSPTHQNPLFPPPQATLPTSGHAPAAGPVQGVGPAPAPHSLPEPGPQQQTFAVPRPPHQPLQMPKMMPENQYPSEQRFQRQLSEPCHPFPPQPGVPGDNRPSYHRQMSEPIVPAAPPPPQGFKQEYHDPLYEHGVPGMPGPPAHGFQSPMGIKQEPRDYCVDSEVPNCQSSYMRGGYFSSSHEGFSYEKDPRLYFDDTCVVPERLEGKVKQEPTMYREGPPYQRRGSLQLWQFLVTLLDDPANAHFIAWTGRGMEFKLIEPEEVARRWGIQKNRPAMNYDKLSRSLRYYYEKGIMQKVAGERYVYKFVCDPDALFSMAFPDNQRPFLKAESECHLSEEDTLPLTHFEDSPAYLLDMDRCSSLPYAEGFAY

Take TCTAAA: the binding signal is 1.15 fold enrichment (6-mer frequency, TF over GST control) with FEV; 1.15 fold enrichment (6-mer frequency, TF over GST control) with ETV5; 1.46 fold enrichment (6-mer frequency, TF over GST control) in the assay with HSF1; 1.46 fold enrichment (6-mer frequency, TF over GST control) in the assay with SPIC; 1.27 fold enrichment (6-mer frequency, TF over GST control) with ELF4; 1.3 fold enrichment (6-mer frequency, TF over GST control) with ELK4. The binding signal with ETV2 was 1.27 fold enrichment (6-mer frequency, TF over GST control); with ELF3 it was 1.14 fold enrichment (6-mer frequency, TF over GST control); with CRX, 1.6 fold enrichment (6-mer frequency, TF over GST control); in the assay with ETV1, 1.16 fold enrichment (6-mer frequency, TF over GST control); with ERF, 1.17 fold enrichment (6-mer frequency, TF over GST control); with ETV3L it was 1.18 fold enrichment (6-mer frequency, TF over GST control). Moreover, the binding signal with ETS2 was 1.21 fold enrichment (6-mer frequency, TF over GST control); with SPDEF, 1.21 fold enrichment (6-mer frequency, TF over GST control); in the assay with ETV7, 1.18 fold enrichment (6-mer frequency, TF over GST control); with ELF5 it was 1.16 fold enrichment (6-mer frequency, TF over GST control); with ETV3, 1.28 fold enrichment (6-mer frequency, TF over GST control); in the assay with ETV6, 1.12 fold enrichment (6-mer frequency, TF over GST control).
